Calls of active or inactive are those of the source. Where a call stands in place of a potency, no number is given. Calls come from the whole dose curve; as a rule, active = well fitted curve in the direction sought with a large enough effect; inactive = no such curve, though single readings can be large or run the other way.

Data on three molecules can be found in PubChem BioAssay AID493166 (National Center for Advancing Translational Sciences (NCATS), 2011).

A short description of this assay: Retest of LOPAC molecules that induce DNA re-replication in MCF 10A normal breast cells. The conditions noted are these: MCF 10A DNA re-replication, Hoechst nuclear intensity, 48 h; series mostly up to 45.1 µM. The text has this: NIH Molecular Libraries Probe Production Network [MLPCN] NIH Chemical Genomics Center [NCGC] MLPCN Grant: Fast Track K99 CA136555 Assay Provider: Melvin DePamphilis, NICHD, NIH Assay Overview Eukaryotic cells normally restrict genome duplication to once per cell division. When this process is aberrant, DNA re-replication occurs when cells reinitiate DNA replication before the first round of replication is complete. DNA re-replication induces the DNA damage response, arrests cell proliferation, and triggers apoptosis. The cell cycle components cyclin A, Cdt-1, Cdc6 and geminin are critical regulators of this process and their misregulation results in DNA re-replication in normal and cancer cells. To identify compounds that induce re-replication in normal cells, an image-based assay was used to measure DNA content of nuclei, as detected by the fluorescent DNA binding dye, Hoechst. Cell nuclei were imaged by a fluorescence scanning plate imager and compounds that induce DNA re-replication were identified by the increase of nuclei with elevated fluorescence intensity.
Assay Protocol Summary For screening, 250 cells in 5 uL/well were dispensed into black clear 1536-well plates (Aurora) using a solenoid-based dispenser. Following transfer of 23 nL compound or DMSO vehicle by a pin tool, the plates were incubated 48 hr at 37 C and 5% CO2. After addition of 1 uL/well Hoescht stain, the plates were incubated 40 min at 37 C, 5% CO2 and total intensity of fluorescent objects (nuclei) were enumerated by an Acumen Explorer Ex3 (TTP LabTech) fluorescence scanning plate imager (405 nm excitation, 500-530 nm emission). Keywords: NIH Roadmap, MLPCN, MLI, MLSMR, qHTS, NCGC, DNA replication, cancer
As to `CC(C)NP(=O)(NC(C)C)OP(=O)(NC(C)C)NC(C)C`, the Potency entry was “inactive”.

`C=C(C)[C@H]1Cc2c(ccc3c2O[C@@H]2COc4cc(OC)c(OC)cc4[C@@H]2C3=O)O1`: the Potency is 755 nM (active).

In the case of `COc1cc2c(c(OC)c1OC)-c1ccc(OC)c(=O)cc1[C@@H](NC(C)=O)CC2`, the Potency entry was “inactive”.
